Data on 40 compounds can be found in PubChem BioAssay (EPA / NIEHS).

Calls of active or inactive are those of the source. The calls were made as follows: active = hit-call score of the fitted dose curve at least 0.9, where 1 is the maximum; inactive = score below 0.9.

Read-out in this experiment: matrix metalloproteinase-3 (MMP3), MMP3 (gene 4314)
Put plainly: LTEA_HepaRG_MMP3: Life Technologies and Expression Analysis (LTEA) Assay for matrix metalloproteinase-3 (MMP3) using HepaRG (AID 2283519). The note with it: mRNA level, 48 h; actives raise or lower the signal. The procedure:
LTEA_HepaRG is a cell based, multiplexed-readout assay that uses HepaRG, a human liver cell line, with measurements taken at 48 hours after chemical dosing on a 96-well plate.LTEA_HepaRG_MMP3 is one of 102 assay component(s) measured in the LTEA HepaRG cell culture assay. It is a marker of Fibrosis.Data from the assay component LTEA_HepaRG_MMP3 was analyzed into 1 endpoint. This assay endpoint, LTEA_HepaRG_MMP3, was analyzed with bidirectional fitting relative to DMSO as the negative control and baseline of activity. Using a type of inducible reporter, measures of mRNA induction for gain or loss-of-signal activity can be used to understand regulation of transcription factor activity. To generalize the intended target to other relatable targets, this assay endpoint is annotated to the protease intended target family, where the subfamily is matrix metalloproteinase.
A total of 1060 chemcials from the ToxCast library were tested in eight-point concentration-response experiments. Cell culture and cytotoxicity assays were conducted at Thermo Fisher Scientific's Custom Services facility (Madison, WI). A single lot of human HepaRG cells (Thermo Fisher Scientific, Frederick, MD) was used for the cell culture experiments. 96-well format collagen type I coated plates of human HepaRG cells were prepared using established methods. Briefly, cryopreserved HepaRG cells were thawed, plated at a density of approximately 100,000 cells/well in HepaRG Thaw, Plate, and General Purpose media (HPRG770, Thermo Fisher Scientific), and incubated for 48 hours. 0.5% DMSO was selected as vehicle control to balance the requisite need of DMSO in HepaRG cultures to maintain differentiation (for example, baseline metabolism, proportions of hepatocytes vs. cholangiocytes), while enabling further hepatic receptor pathway activation (for example, PXR and CAR) in response to chemical exposure. 48 hours after plating, the culture medium was replaced with HepaRG Serum-Free Incudtion Media. Cells were exposed to each test chemical in duplicate and maintained in CO2 incubators for another 48 hours. Chemical plates were thawed to room temperature and 200x concentrations of treatment groups were prepared. 8-point conentration-reponse curves were made with the highest exposure at 100 uM, followed by half-log dilutions, all in 0.5% DMSO. Each test plate contained variouse controls, induction positive controls (1mM phenobarbital), cytotoxicity positive controls ([…] aflatoxin B1), vehicle controls (0.5% DMSO), and total lysis controls (0.5% DMSO). Cell morphology images were taken using an Essen IncuCyte FLR automated microscope, with six 96-well plates imaged in about 24 minutes. Images were captured and exported and JPEG files. Spent culture media was transfered to black-well plates for the LDH assay, and remaining media was sorted at -80 C for later use. Cells were treated with RLT buffer and frozen until shipped for gene expression analysis. Total RNA was isolated from the cell suspension in 75 uL of Buffer RLT (Qiagen, Germantown, MD 20874) by Quintiles/Expression Analysis (Durham, NC) using a custom isolation procedure. Total RNA from each plate well was transferred to a preamplification plate. Fluidigm's 96.96 Dynamic ArrayTM (Fluidigm, Amsterdam, the Netherlands) technology was used for gene expression analyses by quantitative reverse transcription polymerase chain reaction (qRT-PCR, performed by Quintiles/Expression Analysis, Durham, NC)89. Standard TaqManTM Assays (Applied Biosystems/ThermoFisher Scientific, Foster City, CA) were used to assess the expression of 93 genes selected based on their selectivity and sensitivity to important hepatic receptors known to be modulated by environmental chemicals; importance in human hepatocyte functionality; and hepatotoxicity. […]
As to `CCCCOC(=O)c1ccccc1C(=O)OCc1ccccc1`, the result was inactive.

Turning to `CC(C)COC(=O)c1ccccc1C(=O)OCC(C)C`, the outcome was inactive. On the same count and under the same terms, the result for `CN(C)C(=O)Nc1ccc(Cl)cc1` reads “inactive”; that for `O=[N+]([O-])C(Br)(CO)CO`, “inactive”.

For `O=C1CCCO1`, the AC50 was 83.1 µM (active). Regarding `COc1cc(C=O)cc2c1[C@H](COC(N)=O)[C@]1(OC(C)=O)ON2C[C@H]2[C@@H]1N2C(C)=O`, the half-maximal activity concentration (AC50) is 1.44 µM (active). Same read-out and setting: the result for `Nc1ccc(Cl)cc1N` reads 30.1 µM (active). Take `OCCCl`: the call was inactive. Still for that read-out and setting: the result for `CC(O)CCO` (stereo not given) reads “inactive”; that for `c1ccc(N=Nc2ccccc2)cc1`, “inactive”; that for `c1ccc(C2CO2)cc1` (stereo not given), “inactive”. The same measure, in the same setting: the result for `N#CC(Br)(Br)C(N)=O` reads “inactive”; that for `Oc1ccc2ccc3cccc4ccc1c2c34`, “inactive”. With `O=C(N[C@H](c1ccccc1)[C@@H]1CN2CCC1CC2)c1c(Cl)ccc(C(F)(F)F)c1Cl`, the AC50 is 73.6 µM (active). Consider `Clc1ccc(Cl)c(Cl)c1`, for which the outcome was inactive. Still for that read-out and setting: the result for `Clc1ccc(C(c2ccc(Cl)cc2)C(Cl)Cl)cc1` reads “inactive”; that for `Cn1cc(-c2ccccc2)c(=O)c(-c2cccc(C(F)(F)F)c2)c1`, “inactive”. Still for that read-out and setting: the result for `CCCSC(=O)N(CCC)CCC` reads “inactive”; that for `CC(C)(C)OOC(C)(C)CCC(C)(C)OOC(C)(C)C`, “inactive”.

Take `CCOc1cccc(C2(N3CCN(c4ccccc4)CC3)CCC(C)CC2)c1` (stereo not given): the AC50 is 89.9 µM (active). `Clc1ccccc1Cl`: the outcome was inactive.

For `[O-][Cl+]O`, the outcome was inactive.

On to `CN(C)[C@@H]1C(=O)C(C(N)=O)=C(O)[C@@]2(O)C(=O)C3=C(O)c4c(O)cccc4[C@@](C)(O)[C@H]3C[C@@H]12`, for which the outcome was inactive. With `CCC(C)c1ccc(O)cc1` (stereo not given), the call was inactive. On the same count and under the same terms, the result for `O=[N+]([O-])c1ccc(Oc2ccc(Cl)cc2Cl)cc1` reads “inactive”; that for `Cc1ccc(N=C=O)cc1N=C=O`, “inactive”. Consider `O=P(OCCCl)(OCCCl)OCCCl`, for which the AC50 was 67.3 µM (active). Take `O=Cc1ccco1`: the compound was classed as inactive. Take `C[C@]12C=CC3=C4CCC(=O)C=C4CC[C@H]3[C@@H]1CC[C@@H]2O`: the result was inactive. Regarding `COC(=O)c1ccccc1N`, the compound was classed as inactive.

Regarding `O=C(Nc1ccccc1)c1ccccc1I`, the result was inactive.

For `Clc1ccc(C(c2ccc(Cl)cc2)C(Cl)(Cl)Cl)cc1`, the compound was called inactive. Same read-out and setting: the result for `CC(C)(C)OOC(=O)c1ccccc1` reads “inactive”. Still for that read-out and setting: the result for `CNC(=O)Oc1cccc2c1OC(C)(C)C2` reads “inactive”.

For `CCN(CC)CCO`, the call was inactive. Regarding `CC(C)(OOC(C)(C)c1ccccc1)c1ccccc1`, the call was inactive.

In the case of `c1ccc2c(c1)oc1ccccc12`, the call was inactive. Still for that read-out and setting: the result for `CCN(CC)N=O` reads “inactive”.

In the case of `ClCCOCCCl`, the compound was classed as inactive.

Consider `OCCCBr`, for which the compound was called inactive.
